According to PubChem BioAssay AID1053197 (The Scripps Research Institute Molecular Screening Center, 2014):
Among all 370,000 compounds or so, about 2,600 (0.7%) were called active.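 The calls were made as follows: active = inhibition above a cutoff: mean of compounds within the control limits plus 3 SD of those (cut at about 17% in these data); inactive = the rest.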 What follows is part of a selection rich in actives, with near analogues and random picks from the rest.

What follows are molecules tested against Sialate O-acetylesterase (Homo sapiens) (UniProt Q9HAT2) (assay: human SIAE inhibitors, primary screen, biochemical, fluorescence polarization, FP-Rh probe, 1536-well HTS (AID 1053197;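 also: 0% = plate median of compound wells and 100% = probe without SIAE protein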)). Details: SIAE FP-Rh probe binding, at 9.66 µM, hits give high values.
Chain of Sialate O-acetylesterase (Homo sapiens) (Q9HAT2 whole entry, looked up): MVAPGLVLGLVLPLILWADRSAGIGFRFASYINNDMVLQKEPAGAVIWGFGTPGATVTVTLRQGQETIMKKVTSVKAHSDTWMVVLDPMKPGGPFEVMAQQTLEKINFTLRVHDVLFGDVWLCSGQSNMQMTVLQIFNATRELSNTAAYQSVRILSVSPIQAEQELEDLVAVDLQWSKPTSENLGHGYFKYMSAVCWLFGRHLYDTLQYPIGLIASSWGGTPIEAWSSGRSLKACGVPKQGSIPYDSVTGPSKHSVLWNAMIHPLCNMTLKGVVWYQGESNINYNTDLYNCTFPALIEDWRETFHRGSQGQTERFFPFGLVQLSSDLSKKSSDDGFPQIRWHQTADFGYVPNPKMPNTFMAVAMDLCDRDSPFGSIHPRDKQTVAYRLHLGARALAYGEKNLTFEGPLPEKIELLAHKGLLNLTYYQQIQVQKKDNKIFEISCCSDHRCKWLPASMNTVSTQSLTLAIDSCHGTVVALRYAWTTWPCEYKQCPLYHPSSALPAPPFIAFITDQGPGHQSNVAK

inhibition, inactive:
Nc1cccc(S(=O)(=O)Nc2ccc(SC(F)F)cc2)c1 -5.85%
COc1ccc2c(C(C)c3ccc(N)cc3)cn(C)c2c1 (stereo not given) 15.5%
O=C(CN1CCCc2ccccc21)NCc1ccc(F)cc1 7.37%
COC(=O)[C@]12C[C@H](CC(=O)NCc3ccccc3)C(=O)N(Cc3ccccc3)C1=C[C@H](COCc1ccccc1)O[C@@H]2C -4.26%
Cc1cc(C)nc(NC(=S)N2CCN(c3ccc(C(F)(F)F)cn3)CC2)c1 -2.17%
CCCCCN1CCCCC(NC(=O)C(C)CCC)C1=O (stereo not given) -1.97%
Cc1cccc(C(=O)N2CCC(c3nc4ccccc4s3)CC2)c1 1.7%
CCOC(=O)N1CCN(C(=O)C[C@@H]2C(=O)N(CCc3ccc(Cl)cc3)C3=CCCC[C@]32C(=O)OCC)CC1 2.23%
CC(=O)Nc1ccc(S(=O)(=O)N2CCCC2C(=O)O)cc1 (stereo not given) -4.8%
O=C1C(=O)N(Cc2ccc(-c3ccsc3)cc2)c2ccc(OC(F)(F)F)cc21 4.4%
CCOC(=O)[C@]12CCCCC/C=C\1N(Cc1ccc(OC)cc1)C(=O)[C@H]2CC(=O)N1CCOCC1 -1.12%
CC(NCc1cccs1)C(=O)Nc1cc(Cl)cc(Cl)c1 (stereo not given) 8.74%
Cc1ccc(-c2nc(C3CCCN(S(=O)(=O)c4ccc(Br)s4)C3)no2)cc1 (stereo not given) 3.3%
CCOC(=O)[C@]12CCCC=C1N(CCCOC)C(=O)[C@@H]2CC(=O)N1CCOCC1 -6.36%
CC(=O)OC12CCCN(C1)/C(=C/c1ccncc1)C2 (stereo not given) 0.93%
COC(=O)C1CN(Cc2ccc(F)cc2)CCS(=O)(=O)N1Cc1ccc(Cl)cc1 (stereo not given) -1.35%
CCC(C)[C@@H](C(=O)OC)N(CCc1cn(Cc2ccccc2)nn1)S(=O)(=O)c1ccccc1Br (stereo not given in full) -2.68%
COc1ccc(C(=O)OCCN(C)C2CN(Cc3cn(Cc4cccc(C)c4)nn3)S(=O)(=O)C2)cc1OC (stereo not given) -4.69%
NC(=O)C1(N2CCCCC2)CCN(C(=O)c2ccc(C#Cc3ccccc3)o2)CC1 -5.47%
COC(CNC(=O)[C@H](Cc1ccccc1)NC1(C(=O)NC2CCCCC2)CCCCC1)OC 8.17%
COc1ccccc1N1CCN(c2ccc([N+](=O)[O-])nc2)CC1 3.93%
CCCCn1c(N)c(N(CC(C)C)C(=O)CN(C)S(=O)(=O)c2ccc(F)cc2)c(=O)[nH]c1=O 2.93%
O=C(Nc1nc2ccc(Cl)cc2s1)c1cc(-c2ccc(Cl)cc2)nc2ccccc12 -3.74%
CCCCN1CCN(C(=O)c2ccc3c(c2)NC(=O)C(C)(C)O3)CC1 -0.65%
COC(=O)C1CN(CC(C)C)CCS(=O)(=O)N1Cc1ccc(F)cc1 (stereo not given) -0.32%
CCC(c1ccc(NC(=O)OC(C)(C)C)cc1)c1cc(OC)cc(OC)c1 (stereo not given) -2.44%
COCC(=O)N[C@@H]1C[C@@H]2O[C@@H](CO)CC[C@@H]2O[C@@H]1CCc1ccc(-c2ccccc2)cc1 2.31%
C=CCN1C(=O)[C@@H](CC(=O)NCCCOCCCC)[C@]2(C(=O)OCC)CCCCC/C=C/12 -0.48%
S=C(Nc1ccc(Br)cc1Cl)NC1CCN(Cc2ccccc2)CC1 5.25%
O=C(NC(=O)c1ccccc1N1CCCCC1)Nc1ccc(Br)cc1 2.43%
CCOC(=O)[C@@]12CCC3=C1N(CCC3)C(=O)[C@H](CC(=O)N1CCN(C(=O)c3ccco3)CC1)C2 8.17%
Oc1cc2c(cc1O)CN(C(=S)NCCc1ccc(Cl)cc1)CCC2 2.67%
COC(=O)C1CN(CC(C)C)CCS(=O)(=O)N1Cc1ccc(C)cc1 (stereo not given) 5.08%
CCC(=O)N1CCC(C(N)=O)(N2CCCCC2)CC1 -0.17%
C[C@@H](NC(=O)c1ccccc1OCC(=O)Nc1ccc(I)cc1)C(=O)N(C)Cc1ccccc1 -10.2%
CC(c1ccc(N)cc1)c1cn(C)c2ccccc12 (stereo not given) 10.7%
Cc1c[nH]c2cccc(-c3ccc(Cl)cc3)c12 4.94%
Cc1[nH]c2ccccc2c1C(=O)CN1CC(C)CC(C)C1 (stereo not given) -1.61%
CCOc1ccc(/C=N/OCC(=O)NCc2cccs2)cc1 -7.11%
Cc1ccc(-c2nnc(SCC(=O)Nc3ccc(Oc4ccccc4)cc3)n2Cc2ccco2)cc1 -0.26%
O=C(OCC#CCSc1nnc(-c2ccco2)o1)c1ccc(F)cc1 -3.86%
Cc1cc(=O)[nH]c(SCC(=O)Nc2ccc(Cl)cc2C)n1 1.99%
CCOC(=O)C1CCN(C(=O)C(C)(C)NC(=O)Nc2ccccc2Cl)CC1 -1.25%
O=C(Nc1ccccc1)N1CCN(Cc2nc3ccccc3c(=O)[nH]2)CC1 12.6%
NC(=O)Cn1cc(/C=N\NS(=O)(=O)c2ccccc2)c2ccccc21 10.5%
Cc1nc(-c2ccc(Cl)cc2)sc1C1(C)CC(c2ccc(Br)cc2)=NO1 (stereo not given) -4.52%
CN(C)Cc1cn(-c2ccc(-c3noc4c3C(=O)N(CC(=O)N3CCOCC3)CC4)cc2)nn1 -2.28%
O=C1CCC2(CCC(c3ccc(Cl)cc3)CC2)N1CCO (stereo not given) 6.92%
CCN(CC)S(=O)(=O)c1cc(C(=O)Nc2cc(S(=O)(=O)N3CCOCC3)ccc2N2CCCC2)ccc1F 1.03%
O=C(NC1CCCCN(Cc2cccc(C(F)(F)F)c2)C1=O)c1ccccc1I (stereo not given) 8.59%
Cc1ccc(Cn2cc(COC(=O)N(C)Cc3ccccc3)nn2)cc1 2.24%
O=S(=O)(c1ccccc1)N1CCC(c2nc3ccccc3o2)CC1 6.75%
CC(=O)Nc1ccc(C(=O)CSc2nnc(Cc3ccccc3)o2)cc1 -1.29%
CCOC(=O)c1nnn(-c2nonc2OC)c1-c1ccccc1 1.88%
COc1cc(/C=C/C(=O)n2cnc3ccccc32)cc(OC)c1OC -3.74%
O=C(CSc1ccc(Cl)cc1)NC1CC1 -0.71%
Cc1cc(NS(=O)(=O)c2ccc(NC(=O)CSc3nnc(SCc4ccc(F)cc4)s3)cc2)nc(C)n1 -8.85%
COc1ccccc1/C=C/CN1CCC(CO)(Cc2ccccc2)CC1 -3.81%
C=CCN1[C@@H](Cc2ccccc2)COc2cccc(N3CCSCC3)c2S1(=O)=O -1.03%
COC(=O)C[C@@H]1CC[C@@H]2[C@@H](COc3ccc(NC(=O)Nc4ccc(F)c(F)c4)cc3C(=O)N2C)O1 -2.22%
O=C(CCCCCN1C(=O)C2C3C=CC(C3)C2C1=O)Nc1ccccc1 (stereo not given) 0.48%
CC(C)CNS(=O)(=O)CC1NCCc2ccccc21 (stereo not given) -2.16%
COc1cc(C(=S)NC2CCCCC2)ccc1O 2.61%
O=C(CSc1nc2ccccc2nc1N1CCCCC1)N1CCN(S(=O)(=O)c2cccc([N+](=O)[O-])c2)CC1 1.34%
N#Cc1ccccc1OC[C@@H](O)CN1CCC(C(O)(c2ccccc2)c2ccccc2)CC1 3.53%
CC(CCN1CCC(C(O)(c2ccccc2)c2ccccc2)CC1)Oc1ccc([N+](=O)[O-])cc1Cl (stereo not given) 1.3%
CNS(=O)(=O)c1ccc(NC(=O)Nc2ccc3c(c2)OCO3)cc1 -0.18%
CC1CN(/C=C/C(=O)C(F)(F)F)CC(C)O1 (stereo not given) 2.43%
C=CCN(Cc1ccc2c(c1)OCO2)C(C#CC1CC1)C(C)(C)C (stereo not given) 4.36%

inhibition, active:
O=C(NC(=S)Nc1ccc(NC(=O)c2cccs2)cc1)c1ccc([N+](=O)[O-])cc1 26.9%
COc1cc(C(=O)Nn2c(O)c(C3=c4ccccc4=NC3=O)sc2=S)ccc1O 40.2%
O=C(N/N=C/c1ccc(O)c2ccccc12)c1cccnc1 18.7%
O=C(O)c1ccccc1N=N/C(=N/Nc1cc(S(=O)(=O)O)ccc1O)c1ccccc1 28.9%
CN(CC(=O)Nc1cccc(F)c1)CC(=O)Nc1cccc([N+](=O)[O-])c1 21.2%
CCC(C)c1ccc(O)c(/C=N/O)c1 (stereo not given) 23.1%
Cc1cc2ccccn2c1C(=O)c1cccc(F)c1 18.5%
CC(=O)Nc1ccc(S(=O)(=O)Nc2ccc(N3CCCCC3)cc2)cc1 22.2%
COc1ccc(C2OCC3(CO2)SC(=O)NC3=O)cc1OC (stereo not given) 17.2%
CC(C)CCNC(=O)C1CCCN(S(=O)(=O)c2ccc(F)cc2)C1 (stereo not given) 23.3%
CCOc1ccc(NC(=O)C/C(C)=N/NC(=O)Cc2cccs2)cc1 21.6%
COc1ccc(C2C(C(C)=O)=C(O)C(=O)N2CCc2c[nH]c3ccccc23)cc1 (stereo not given) 18.4%
CCOC(=O)C(=O)C1C(=O)Nc2ccccc21 (stereo not given) 20.6%
CN1c2ccc(C=O)c3c(C=O)ccc(c23)N(C)C1(C)C 21.9%
Nc1ccc2nc3c(=O)[nH]c(=S)[nH]c3nc2c1 31.8%
Cc1[nH]c2ccccc2c1C(=O)CSCC(=O)O 30.1%
